Measured values from PubChem BioAssay AID1159580 (chemical genetic matrix, 2015).
In all, about 5,500 compounds went through this assay and about 2,000 (36%) were called active. Roughly 18% stayed inconclusive and do not appear here. Some of the results follow. A number with no mark means an inactive call. No stated cut-off is given here; in the data, active means normalized growth mostly below about 0.91 (no sharp cut-off); inconclusive means no clear call, values can overlap the other calls; inactive means mostly above about 0.92.

Assay: chemical genetic growth profiling, strain panel (AID 1159580);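 further: tested at 20 µM; growth read once vehicle control cultures reached saturation at 30 °C; 1 = growth at the plate median or of vehicle wells; lower values mean less growth of the strain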
Details: S. cerevisiae deletion strains, growth OD
[1] = locus YDL101C, strain DUN1, active compounds read low
[2] = locus YHR030C, strain SLT2, active compounds read low

Cc1nc(-c2cccnc2)nc(NCc2ccccc2)c1Cl
normalized growth (locus YAR019C, strain CDC15, active compounds read low): 0.943
normalized growth (locus YBL105C, strain PKC1, active compounds read low): 0.945
normalized growth (locus YBR135W, strain CKS1, active compounds read low): 0.941
normalized growth (locus YBR136W, strain MEC1, active compounds read low): 0.919
normalized growth (locus YBR160W, strain CDC28, active compounds read low): 0.955
normalized growth (locus YDL017W, strain CDC7, active compounds read low): 0.943
normalized growth (locus YDL028C, strain MPS1, active compounds read low): 0.926
normalized growth [1]: 0.938
normalized growth (locus YDL108W, strain KIN28, active compounds read low): 0.924
normalized growth (locus YDL132W, strain cdc53, active compounds read low): 0.939
normalized growth (locus YDL214C, strain PRR2, active compounds read low): 0.866
normalized growth (locus YDR052C, strain DBF4, active compounds read low): 0.945
normalized growth (locus YDR054C, strain cdc34, active compounds read low): 0.933
normalized growth (locus YDR226W, strain ADK1, active compounds read low): 0.951
normalized growth (locus YDR477W, strain SNF1, active compounds read low): 0.887
normalized growth (locus YER123W, strain YCK3, active compounds read low): 0.784
normalized growth (locus YER133W, strain GLC7, active compounds read low): 0.853
normalized growth (locus YFL009W, strain cdc4, active compounds read low): 0.932
normalized growth (locus YFL029C, strain CAK1, active compounds read low): 0.941
normalized growth (locus YFR003C, strain YPI1, active compounds read low): 0.943
normalized growth (locus YFR019W, strain FAB1, active compounds read low): 0.946
normalized growth (locus YFR028C, strain CDC14, active compounds read low): 0.931
normalized growth (locus YGR040W, strain KSS1, active compounds read low): 0.841
normalized growth (locus YGR052W, strain FMP48, active compounds read low): 0.937
normalized growth (locus YGR092W, strain DBF2, active compounds read low): 0.8
normalized growth [2]: 0.936
normalized growth (locus YHR079C, strain IRE1, active compounds read low): 0.887
normalized growth (locus YHR082C, strain KSP1, active compounds read low): 0.935
normalized growth (locus YHR205W, strain SCH9, active compounds read low): 0.886
normalized growth (locus YIL147C, strain SLN1, active compounds read low): 0.929
normalized growth (locus YJL095W, strain BCK1, active compounds read low): 0.923
normalized growth (locus YJL128C, strain PBS2, active compounds read low): 0.907
normalized growth (locus YJL157C, strain FAR1, active compounds read low): 0.877
normalized growth (locus YJR016C, strain ILV3, active compounds read low): 0.935
normalized growth (locus YJR066W, strain TOR1 (second series), active compounds read low): 0.884
normalized growth (locus YJR066W, strain TOR1, active compounds read low): 0.922
normalized growth (locus YKL048C, strain ELM1, active compounds read low): 0.94
normalized growth (locus YKL067W, strain YNK1, active compounds read low): 0.89
normalized growth (locus YKL101W, strain HSL1, active compounds read low): 0.892
normalized growth (locus YKL193C, strain SDS22, active compounds read low): 0.937
normalized growth (locus YKL203C, strain TOR2, active compounds read low): 0.923
normalized growth (locus YLR113W, strain HOG1, active compounds read low): 0.846 (active)
normalized growth (locus YLR133W, strain CKI1, active compounds read low): 0.913
normalized growth (locus YLR403W, strain SFP1, active compounds read low): 0.849
normalized growth (locus YML070W, strain DAK1, active compounds read low): 0.847
normalized growth (locus YMR001C, strain CDC5, active compounds read low): 0.938
normalized growth (locus YMR205C, strain PFK2 (second series), active compounds read low): 0.897
normalized growth (locus YMR277W, strain FCP1, active compounds read low): 0.943
normalized growth (locus YNL006W, strain LST8, active compounds read low): 0.954
normalized growth (locus YNL020C, strain ARK1, active compounds read low): 0.885
normalized growth (locus YNL161W, strain CBK1, active compounds read low): 0.952
normalized growth (locus YNL183C, strain NPR1, active compounds read low): 0.898
normalized growth (locus YNL207W, strain RIO2, active compounds read low): 0.922
normalized growth (locus YNL222W, strain SSU72, active compounds read low): 0.942
normalized growth (locus YNL307C, strain MCK1 (second series), active compounds read low): 0.899
normalized growth (locus YOL078W, strain AVO1, active compounds read low): 0.941
normalized growth (locus YOL136C, strain PFK27, active compounds read low): 0.877
normalized growth (locus YOR061W, strain CKA2, active compounds read low): 0.89
normalized growth (locus YOR119C, strain RIO1, active compounds read low): 0.889
normalized growth (locus YOR231W, strain MKK1, active compounds read low): 0.9
normalized growth (locus YOR329C, strain SCD5, active compounds read low): 0.948
normalized growth (locus YPL031C, strain PHO85, active compounds read low): 0.82
normalized growth (locus YPL153C, strain RAD53, active compounds read low): 0.841
normalized growth (locus YPL204W, strain HRR25, active compounds read low): 0.856
normalized growth (locus YPL209C, strain IPL1, active compounds read low): 0.942
normalized growth (locus YPL256C, strain CLN2, active compounds read low): 0.908
normalized growth (locus YPR025C, strain CCL1, active compounds read low): 0.951
normalized growth (locus YPR106W, strain ISR1, active compounds read low): 0.953
normalized growth (locus YPR111W, strain DBF20, active compounds read low): 0.942
normalized growth (strain NNK1, active compounds read low): 0.94
normalized growth (strain TSCII, active compounds read low): 0.934

COc1cc(C2OC(c3cc(C)ccc3[N+](=O)[O-])=NN2C(C)=O)cc(OC)c1OC (stereo unspecified)
normalized growth (locus YAL013W, strain DEP1, active compounds read low): 0.986
normalized growth (locus YBR229C, strain ROT2, active compounds read low): 0.975
normalized growth [1]: 1.04
normalized growth (locus YDL134C, strain PPH21, active compounds read low): 0.999
normalized growth (locus YDR150W, strain NUM1, active compounds read low): 0.993
normalized growth (locus YEL061C, strain CIN8, active compounds read low): 0.941
normalized growth (locus YGR078C, strain PAC10, active compounds read low): 1
normalized growth (locus YGR229C, strain SMI1, active compounds read low): 0.999
normalized growth [2]: 0.948
normalized growth (locus YHR087W, strain rtc3, active compounds read low): 0.963
normalized growth (locus YJL187C, strain SWE1, active compounds read low): 0.98
normalized growth (locus YJR043C, strain POL32, active compounds read low): 1
normalized growth (locus YJR075W, strain HOC1, active compounds read low): 0.999
normalized growth (locus YKL190W, strain CNB1, active compounds read low): 0.993
normalized growth (locus YLR039C, strain RIC1, active compounds read low): 0.969
normalized growth (locus YLR058C, strain SHM2 (second series), active compounds read low): 0.978
normalized growth (locus YLR085C, strain ARP6, active compounds read low): 0.967
normalized growth (locus YLR262C, strain YPT6, active compounds read low): 0.948
normalized growth (locus YML094W, strain GIM5, active compounds read low): 0.98
normalized growth (locus YMR219W, strain ESC1, active compounds read low): 0.984
normalized growth (locus YMR263W, strain SAP30, active compounds read low): 0.999
normalized growth (locus YNL128W, strain TEP1, active compounds read low): 0.991
normalized growth (locus YNL153C, strain GIM3, active compounds read low): 1.02
normalized growth (locus YNL298W, strain CLA4 (second series), active compounds read low): 1.01
normalized growth (locus YNL322C, strain KRE1, active compounds read low): 0.993
normalized growth (locus YNR030W, strain Alg12, active compounds read low): 0.985
normalized growth (locus YOL006C, strain TOP1, active compounds read low): 0.924
normalized growth (locus YPL055C, strain LGE1, active compounds read low): 0.972
normalized growth (locus YPL241C, strain CIN2, active compounds read low): 1.01
normalized growth (locus YPR135W, strain CTF4, active compounds read low): 1.04
